Laboratory results as given in PubChem BioAssay (NCI).
Several values for one entry are separate records, joined by “and”; a condition that tells them apart may be missing. Equal values may be shown once. About 83,000 compounds went through this panel and 20% of them were active in at least one assay; those are over-represented in the sample as a whole.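 The test compound was applied at a single concentration to cells in 96-well plates for 48 hours, and percent growth was recorded.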 More than one record can exist for a structure, and the calls need not agree. Activity calls are given as the source filed them. How the source made its calls: active means growth percent below 10; inactive means the rest.

Experiments:
Experiment in all cases: NCI-60 one-dose screen, 48 h (100 = growth as untreated, 0 = no growth, -100 = all killed)
Settings in all cases: 10 µM
MALME-3M melanoma = tested on: MALME-3M melanoma
MDA-MB-231 breast = tested on: MDA-MB-231 breast
RXF 393 renal = tested on: RXF 393 renal
M14 melanoma = tested on: M14 melanoma
SK-MEL-5 melanoma = tested on: SK-MEL-5 melanoma
LOX IMVI melanoma = tested on: LOX IMVI melanoma
SK-MEL-28 melanoma = tested on: SK-MEL-28 melanoma
SN12C renal = tested on: SN12C renal
MOLT-4 leukemia = tested on: MOLT-4 leukemia
OVCAR-5 ovarian = tested on: OVCAR-5 ovarian
OVCAR-4 ovarian = tested on: OVCAR-4 ovarian
SK-OV-3 ovarian = tested on: SK-OV-3 ovarian
IGROV1 ovarian = tested on: IGROV1 ovarian
HS 578T breast = tested on: HS 578T breast
NCI/ADR-RES ovarian = tested on: NCI/ADR-RES ovarian
T-47D breast = tested on: T-47D breast
SW-620 colon = tested on: SW-620 colon
MCF7 breast = tested on: MCF7 breast
HCT-116 colon = tested on: HCT-116 colon
KM12 colon = tested on: KM12 colon

Structure (SMILES) | growth (MALME-3M melanoma) | growth (MDA-MB-231 breast) | growth (RXF 393 renal) | growth (M14 melanoma) | growth (SK-MEL-5 melanoma) | growth (LOX IMVI melanoma) | growth (SK-MEL-28 melanoma) | growth (SN12C renal) | growth (MOLT-4 leukemia) | growth (OVCAR-5 ovarian) | growth (OVCAR-4 ovarian) | growth (SK-OV-3 ovarian) | growth (IGROV1 ovarian) | growth (HS 578T breast) | growth (NCI/ADR-RES ovarian) | growth (T-47D breast) | growth (SW-620 colon) | growth (MCF7 breast) | growth (HCT-116 colon) | growth (KM12 colon)
Cc1ccc(CNc2nc3ccc(OC/C(=C/F)CN)cc3o2)cn1 | 105% (inactive) | 79.6% (inactive) | 69.1% (inactive) | 99.8% (inactive) | 98% (inactive) | 88.4% (inactive) | 107% (inactive) | -37.4% (active) | 99.8% (inactive) | 103% (inactive) | 88.1% (inactive) | 105% (inactive) | 78.5% (inactive) | 101% (inactive) | 102% (inactive) | 101% (inactive) | 97.6% (inactive) | 88.8% (inactive) | 100% (inactive) | 103% (inactive)
COc1cc2c(cc1OC)[C@@H]1N(CC2)C(=O)c2ccccc2[C@@]1(C)C(=O)O | 64.6% (inactive) | 101% (inactive) | 127% (inactive) |  | 101% (inactive) | 105% (inactive) | 113% (inactive) | 102% (inactive) | 108% (inactive) | 106% (inactive) | 105% (inactive) | 113% (inactive) | 106% (inactive) | 108% (inactive) | 106% (inactive) | 116% (inactive) | 109% (inactive) | 97.4% (inactive) | 111% (inactive) | 113% (inactive)
C/C=C/CC(C)C(O)[C@H](NC(=O)[C@@H]1CCCN1C(=O)C(C)(C)NC(=O)CCCCCCC)C(=O)N[C@@](C)(CC)C(=O)N[C@@H](CCC(N)=O)C(=O)N[C@H](CCC(N)=O)C(=O)NC(C)(C)C(=O)NC(C)(C)C(=O)N[C@@H](CCC(N)=O)C(=O)N[C@H](CC(C)C)C(=O)N[C@H](CO)CC(C)C (stereo partly specified) | 109% (inactive) and -65.1% (active) | 108% (inactive) and -6.87% (active) | 112% (inactive) and -10.7% (active) | 103% (inactive) and 25.1% (inactive) | 100% (inactive) and -65.7% (active) | 33.2% (inactive) | 107% (inactive) and -74.9% (active) | 102% (inactive) and 9.5% (active) | 101% (inactive) and -32.4% (active) | 114% (inactive) and 40% (inactive) | 108% (inactive) and 44.5% (inactive) | 101% (inactive) and 52.6% (inactive) | 113% (inactive) and 46.4% (inactive) | 110% (inactive) and -10.8% (active) | 106% (inactive) and 48.9% (inactive) | 102% (inactive) and 7.2% (active) | 103% (inactive) and 31.6% (inactive) | 93.3% (inactive) and 4.76% (active) | 108% (inactive) and 25.3% (inactive) | 119% (inactive) and -53% (active)
COC1[C@@H]2C[C@H]3C(C)(C)O[C@@](C/C=C(/C)C(=O)O)(C2=O)[C@]32Oc3c(CC=C(C)C)c4c(c(O)c3C(=O)[C@H]12)C=CC(C)(C)O4 (stereo partly specified) | -90.2% (active) | -18.3% (active) | -81.1% (active) | -53.9% (active) | -98.4% (active) | -97.2% (active) | -61.4% (active) | -16.7% (active) | -8.14% (active) | -40% (active) | -33.7% (active) | 13.7% (inactive) | -26% (active) | 22.9% (inactive) | -10.9% (active) | -27.2% (active) | -14.7% (active) | -78.8% (active) | -61.4% (active) | -84.3% (active)
CC1=C(CN(O)C(N)=O)C2=C(C)C3(CC3)[C@@](C)(O)C(=O)C2=C1 | -39.2% (active) | 6.59% (active) | -78.9% (active) | -63% (active) | -61.6% (active) | -27.6% (active) | -33% (active) | 15.4% (inactive) | 104% (inactive) | 17.5% (inactive) | -0.96% (active) | -16.3% (active) | 11.1% (inactive) | -16.8% (active) | -5.11% (active) | -3.77% (active) | 86% (inactive) | 9.79% (active) | 4.72% (active) | 3.43% (active)
N#Cc1nc(-c2ccccc2)oc1N1CCC(S(=O)(=O)F)CC1 | 98.9% (inactive) | 98.7% (inactive) | 92.3% (inactive) | 106% (inactive) | 96.3% (inactive) | 104% (inactive) | 104% (inactive) | 100% (inactive) | 94.3% (inactive) | 104% (inactive) | 101% (inactive) | 107% (inactive) | 103% (inactive) | 98.5% (inactive) | 104% (inactive) | 106% (inactive) | 103% (inactive) | 98.2% (inactive) | 101% (inactive) | 97.1% (inactive)
CC1=C(CN(O)C(N)=O)C2=C(C)C3(CC3)[C@](C)(O)C(=O)C2=C1 | 2.97% (active) | 12.4% (inactive) | -85.3% (active) | -55.4% (active) | 85.8% (inactive) | 56% (inactive) | -28.4% (active) | 25.1% (inactive) | 76.2% (inactive) | 10.3% (inactive) | 13.7% (inactive) | 14.7% (inactive) | 29% (inactive) | 33.7% (inactive) | 15.9% (inactive) | 6.89% (active) | 8.93% (active) | 3.76% (active) | 7.48% (active) | -1.93% (active)
CC1=C(CCC=NNC(N)=O)C2=C(C)C3(CC3)[C@@](C)(O)C(=O)C2=C1 | -71.1% (active) | -5% (active) | -93.6% (active) | -84.4% (active) | -80.6% (active) | -31.9% (active) | -48.8% (active) | 1.73% (active) | 47.2% (inactive) | -6.93% (active) | -33.3% (active) | -52.1% (active) | -17.8% (active) | -23.6% (active) | -18.1% (active) | -9.73% (active) | 55.4% (inactive) | 6.29% (active) | 1.32% (active) | 6.64% (active)
CC1=C2C(=C[C@@](C)(COS(C)(=O)=O)[C@@H]2O)C(=O)[C@](C)(O)C12CC2 | -33% (active) | 8.84% (active) | -78.1% (active) | -8.82% (active) | -18% (active) | -3.47% (active) | -28.4% (active) | 13.8% (inactive) | 10.4% (inactive) | 1.82% (active) | -0.135% (active) | -13.9% (active) | 8.2% (active) | -9.58% (active) | 0.993% (active) | -0.976% (active) | 11.7% (inactive) | 3.13% (active) | 4.67% (active) | -3.28% (active)
O=C(CCCc1ccc(N(CCCl)CCCl)cc1)OCc1ccccc1 | 92% (inactive) | 103% (inactive) | 109% (inactive) | 95.1% (inactive) | 93.7% (inactive) | 77.2% (inactive) | 101% (inactive) | 79.1% (inactive) | 76.7% (inactive) | 117% (inactive) | 105% (inactive) | 108% (inactive) | 87.8% (inactive) | 114% (inactive) | 93.9% (inactive) | 75.6% (inactive) | 91.1% (inactive) | 81.8% (inactive) | 92.7% (inactive) | 99.7% (inactive)
COc1cc2c(O[C@@H]3OC[C@H](OC(C)=O)[C@H](OC(C)=O)[C@H]3O)c3c(c(-c4ccc5c(c4)OCO5)c2cc1OC)C(=O)OC3 | 39.3% (inactive) | 13.7% (inactive) | 54.4% (inactive) | -17.9% (active) |  | -53.7% (active) |  |  | 13.7% (inactive) | 73% (inactive) | 51.4% (inactive) | 23.8% (inactive) | 47.9% (inactive) | 60.3% (inactive) | 37.7% (inactive) | -2.78% (active) | 14.1% (inactive) | 36.9% (inactive) | 9.2% (active) | 27.8% (inactive)
C/C=C/CC(C)C(O)[C@H](NC(=O)[C@@H]1CCCN1C(=O)C(C)(C)NC(=O)CCCCCCCCC)C(=O)NC(C)(C)C(=O)N[C@@H](CCC(N)=O)C(=O)N[C@H](CCC(N)=O)C(=O)NC(C)(C)C(=O)NC(C)(C)C(=O)N[C@@H](CCC(N)=O)C(=O)N[C@H](CC(C)C)C(=O)N[C@H](CO)CC(C)C (stereo partly specified) | -41.5% (active) and -92.4% (active) | 6.89% (active) and -91.8% (active) | -54.3% (active) and -73.3% (active) | -31.6% (active) and -53.6% (active) | -93.3% (active) and -92.8% (active) | -78.5% (active) and -80.2% (active) | -84.9% (active) and -100% (active) | 2.83% (active) and -20.9% (active) | -48.2% (active) and -23.8% (active) | 50.4% (inactive) and -66.8% (active) | 60% (inactive) and 47.2% (inactive) | 61.8% (inactive) and 50.9% (inactive) | 30.5% (inactive) and 5.27% (active) | -36.6% (active) and -60.1% (active) | 51.1% (inactive) and 4.23% (active) | 24.8% (inactive) and 10.8% (inactive) | 33.1% (inactive) and 15.3% (inactive) | 2.98% (active) and -45.1% (active) | 13.1% (inactive) and 6.15% (active) | -75.9% (active) and -59% (active)
COc1cc(C)c(-c2ccc(OC)c(=O)cc2C)c(OC)c1OC | 46.7% (inactive) and 95.3% (inactive) | 18.3% (inactive) and 99.8% (inactive) | -10.8% (active) and 115% (inactive) | 4.63% (active) and 101% (inactive) | 21.7% (inactive) and 99.7% (inactive) | 18% (inactive) and 106% (inactive) | 47.9% (inactive) and 103% (inactive) | 37.1% (inactive) and 98.3% (inactive) | 12.3% (inactive) and 102% (inactive) | 24.6% (inactive) and 98.9% (inactive) | 70.9% (inactive) and 96.9% (inactive) | 32.4% (inactive) and 102% (inactive) | 27.2% (inactive) and 103% (inactive) | 1.63% (active) and 109% (inactive) | -11.5% (active) and 107% (inactive) | 61% (inactive) and 137% (inactive) | 19.6% (inactive) and 104% (inactive) | 14.8% (inactive) and 91.5% (inactive) | 11.9% (inactive) and 102% (inactive) | 6.94% (active) and 109% (inactive)
